Results published in the supplement of paper PMC10849652.
Of roughly 7,900 targets only a part is listed; those with a hit were picked by preference. About 0.6% of all pairs of compound and target were hits. Unmarked numbers belong to inactive results.

Tests used:
Test in all cases: log2 fold change, soluble protein after heating vs DMSO (PISA); higher = thermal stabilisation; K562 cells, 10 uM, 30 min; active = over 0.2 and 3.5 SD of the protein, either way, in both replicates (recomputed)
[1] = compound: CC[C@@H]1C(=O)N(C)c2cnc(Nc3ccc(C(=O)NC4CCN(C)CC4)cc3OC)nc2N1C1CCCC1
Procedure, shortened: (§1)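 K562 cells (2×10^6 cells/mL) were treated with 10 μM compound for 30 min, and aliquots were heated for 3 min over 48°C-58°C. Pooled aliquots were extracted in PBS with 0.5% NP-40 at 4°C, and the supernatant after 21,000xg for 90 min was measured by TMTpro 16plex LC-MS/MS with channel sums equalised. Reported thermal stability, relative to control samples and from duplicates, is a log2 fold change.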

volasertib = compound: CC[C@@H]1C(=O)N(C)c2cnc(Nc3ccc(C(=O)N[C@H]4CC[C@H](N5CCN(CC6CC6)CC5)CC4)cc3OC)nc2N1C(C)C [volasertib]
Procedure, shortened: as §1

[2] = compound: CC[C@H](C)N1C=C(C2=C(C=C(C=C21)C3=CN=C(C=C3)N4CCNCC4)C(=O)NCC5=C(C=C(NC5=O)C)C)C
Procedure, shortened: as §1

epoxomicin = compound: CC[C@H](C)[C@@H](C(=O)N[C@@H]([C@@H](C)O)C(=O)N[C@@H](CC(C)C)C(=O)[C@]1(CO1)C)NC(=O)[C@H]([C@@H](C)CC)N(C)C(=O)C [epoxomicin]
Procedure, shortened: as §1

[3] = compound: CCn1c(C(=O)N(C2CC2)C2CC2)cc2c3c(ncn3C)c(Nc3cc(C)n(C)n3)nc21
Procedure, shortened: as §1

[4] = compound: CCn1cc(-c2ccnc3[nH]c(-c4cccc(CN(C)C)c4)cc23)c(-c2ccc(NC(=O)N(C)C)cc2)n1
Procedure, shortened: as §1

[5] = compound: CN(C)CC(=O)Nc1ccc2[nH]c(=O)c3ccccc3c2c1
Procedure, shortened: as §1

rosiglitazone = compound: CN(CCOC1=CC=C(C=C1)C[C@H]2C(=O)NC(=O)S2)C3=CC=CC=N3 (racemic) [rosiglitazone]
Procedure, shortened: as §1

[6] = compound: CN1C2=C(C3=C1C(=O)N(N=C3)CC4=CC(=CC=C4)N)SC(=C2)S(=O)C
Procedure, shortened: as §1

[7] = compound: CN1CCC(CNc2ccc3ncc(-c4cccc(OC(F)(F)F)c4)n3n2)CC1
Procedure, shortened: as §1

saracatinib = compound: CN1CCN(CCOc2cc(OC3CCOCC3)c3c(Nc4c(Cl)ccc5c4OCO5)ncnc3c2)CC1 [saracatinib]
Procedure, shortened: as §1

sotrastaurin = compound: CN1CCN(c2nc(C3=C(c4c[nH]c5ccccc45)C(=O)NC3=O)c3ccccc3n2)CC1 [sotrastaurin]
Procedure, shortened: as §1

alvocidib = compound: CN1CC[C@H](c2c(O)cc(O)c3c(=O)cc(-c4ccccc4Cl)oc23)[C@H](O)C1 [alvocidib]
Procedure, shortened: as §1

Tubastatin A = compound: CN1CCc2c(c3ccccc3n2Cc2ccc(C(=O)NO)cc2)C1 [Tubastatin A]
Procedure, shortened: as §1

[8] = compound: CNC(=O)C1=CC=CC=C1NC2=NC(=NC=C2Cl)NC3=C(C=C(C=C3)N4CCOCC4)OC
Procedure, shortened: as §1

defactinib = compound: CNC(=O)c1ccc(Nc2ncc(C(F)(F)F)c(NCc3nccnc3N(C)S(C)(=O)=O)n2)cc1 [defactinib]
Procedure, shortened: as §1

rucaparib = compound: CNCc1ccc(-c2[nH]c3cc(F)cc4c3c2CCNC4=O)cc1 [rucaparib]
Procedure, shortened: as §1

[9] = compound: CNc1nc(-c2ccc3c(N)n[nH]c3c2)cc(N2C[C@@H](C(=O)NC3CCCCC3)CC[C@H]2C)n1
Procedure, shortened: as §1

encorafenib = compound: COC(=O)N[C@@H](C)CNc1nccc(-c2cn(C(C)C)nc2-c2cc(Cl)cc(NS(C)(=O)=O)c2F)n1 [encorafenib]
Procedure, shortened: as §1

[10] = compound: COC(=O)[C@H](CCSC)NC(=O)C1=C(C=C(C=C1)NC[C@H](CS)N)C2=CC=CC=C2
Procedure, shortened: as §1

Sequence of UniProt Q15738 (Q15738 whole entry, looked up): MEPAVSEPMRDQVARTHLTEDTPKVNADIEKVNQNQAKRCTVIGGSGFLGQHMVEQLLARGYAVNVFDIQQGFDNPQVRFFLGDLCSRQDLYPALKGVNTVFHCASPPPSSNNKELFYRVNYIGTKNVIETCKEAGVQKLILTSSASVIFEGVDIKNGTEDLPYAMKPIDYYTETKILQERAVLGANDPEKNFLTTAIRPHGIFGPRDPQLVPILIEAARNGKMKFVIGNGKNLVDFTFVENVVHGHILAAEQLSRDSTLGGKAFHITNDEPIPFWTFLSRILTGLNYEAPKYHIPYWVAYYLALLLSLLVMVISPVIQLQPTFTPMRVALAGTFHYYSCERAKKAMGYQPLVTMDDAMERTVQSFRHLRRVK
Sequence of UniProt Q9BUK6 (Q9BUK6 whole entry, looked up): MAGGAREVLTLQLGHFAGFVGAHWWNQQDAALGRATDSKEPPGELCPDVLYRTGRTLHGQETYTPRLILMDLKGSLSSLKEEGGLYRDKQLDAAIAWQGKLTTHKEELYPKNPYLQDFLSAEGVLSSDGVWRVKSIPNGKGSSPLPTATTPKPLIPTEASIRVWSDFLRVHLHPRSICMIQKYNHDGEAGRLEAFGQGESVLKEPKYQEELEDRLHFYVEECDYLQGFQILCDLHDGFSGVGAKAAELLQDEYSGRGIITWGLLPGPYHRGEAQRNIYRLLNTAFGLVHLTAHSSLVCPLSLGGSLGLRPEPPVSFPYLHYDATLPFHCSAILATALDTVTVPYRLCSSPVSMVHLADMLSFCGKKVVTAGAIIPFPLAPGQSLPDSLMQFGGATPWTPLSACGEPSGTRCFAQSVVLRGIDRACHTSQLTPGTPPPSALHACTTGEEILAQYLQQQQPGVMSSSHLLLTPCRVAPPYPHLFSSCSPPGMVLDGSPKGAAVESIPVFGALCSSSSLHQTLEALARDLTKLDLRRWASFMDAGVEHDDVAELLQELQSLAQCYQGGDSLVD
Sequence of UniProt Q9Y314 (Q9Y314 whole entry, looked up): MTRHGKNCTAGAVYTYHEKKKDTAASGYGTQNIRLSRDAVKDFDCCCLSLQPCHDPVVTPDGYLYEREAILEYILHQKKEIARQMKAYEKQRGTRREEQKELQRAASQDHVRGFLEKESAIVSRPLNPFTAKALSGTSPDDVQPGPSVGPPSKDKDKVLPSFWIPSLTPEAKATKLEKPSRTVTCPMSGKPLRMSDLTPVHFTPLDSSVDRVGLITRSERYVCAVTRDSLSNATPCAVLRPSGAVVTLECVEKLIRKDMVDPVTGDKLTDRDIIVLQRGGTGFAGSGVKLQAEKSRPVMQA
Sequence of UniProt Q08J23 (Q08J23 whole entry, looked up): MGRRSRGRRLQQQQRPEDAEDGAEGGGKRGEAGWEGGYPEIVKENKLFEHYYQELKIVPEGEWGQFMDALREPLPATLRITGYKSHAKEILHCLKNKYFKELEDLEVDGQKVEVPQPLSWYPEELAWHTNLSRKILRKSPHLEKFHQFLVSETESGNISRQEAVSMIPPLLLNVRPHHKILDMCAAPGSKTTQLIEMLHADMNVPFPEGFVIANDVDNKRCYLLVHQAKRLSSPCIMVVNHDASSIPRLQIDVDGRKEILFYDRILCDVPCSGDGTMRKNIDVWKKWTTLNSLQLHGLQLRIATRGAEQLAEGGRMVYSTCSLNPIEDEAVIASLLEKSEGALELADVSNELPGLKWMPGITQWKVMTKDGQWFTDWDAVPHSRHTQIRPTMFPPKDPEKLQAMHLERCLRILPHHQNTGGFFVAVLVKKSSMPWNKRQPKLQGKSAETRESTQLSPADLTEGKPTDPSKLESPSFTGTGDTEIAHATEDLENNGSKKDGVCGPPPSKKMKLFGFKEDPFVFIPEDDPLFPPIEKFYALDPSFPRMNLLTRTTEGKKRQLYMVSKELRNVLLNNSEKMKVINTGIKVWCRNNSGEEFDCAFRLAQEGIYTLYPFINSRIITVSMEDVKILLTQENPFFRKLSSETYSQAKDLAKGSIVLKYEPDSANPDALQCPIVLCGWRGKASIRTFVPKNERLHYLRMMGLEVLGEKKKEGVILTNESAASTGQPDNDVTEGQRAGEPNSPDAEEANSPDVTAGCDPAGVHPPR
Sequence of UniProt Q9HCE1 (Q9HCE1 whole entry, looked up): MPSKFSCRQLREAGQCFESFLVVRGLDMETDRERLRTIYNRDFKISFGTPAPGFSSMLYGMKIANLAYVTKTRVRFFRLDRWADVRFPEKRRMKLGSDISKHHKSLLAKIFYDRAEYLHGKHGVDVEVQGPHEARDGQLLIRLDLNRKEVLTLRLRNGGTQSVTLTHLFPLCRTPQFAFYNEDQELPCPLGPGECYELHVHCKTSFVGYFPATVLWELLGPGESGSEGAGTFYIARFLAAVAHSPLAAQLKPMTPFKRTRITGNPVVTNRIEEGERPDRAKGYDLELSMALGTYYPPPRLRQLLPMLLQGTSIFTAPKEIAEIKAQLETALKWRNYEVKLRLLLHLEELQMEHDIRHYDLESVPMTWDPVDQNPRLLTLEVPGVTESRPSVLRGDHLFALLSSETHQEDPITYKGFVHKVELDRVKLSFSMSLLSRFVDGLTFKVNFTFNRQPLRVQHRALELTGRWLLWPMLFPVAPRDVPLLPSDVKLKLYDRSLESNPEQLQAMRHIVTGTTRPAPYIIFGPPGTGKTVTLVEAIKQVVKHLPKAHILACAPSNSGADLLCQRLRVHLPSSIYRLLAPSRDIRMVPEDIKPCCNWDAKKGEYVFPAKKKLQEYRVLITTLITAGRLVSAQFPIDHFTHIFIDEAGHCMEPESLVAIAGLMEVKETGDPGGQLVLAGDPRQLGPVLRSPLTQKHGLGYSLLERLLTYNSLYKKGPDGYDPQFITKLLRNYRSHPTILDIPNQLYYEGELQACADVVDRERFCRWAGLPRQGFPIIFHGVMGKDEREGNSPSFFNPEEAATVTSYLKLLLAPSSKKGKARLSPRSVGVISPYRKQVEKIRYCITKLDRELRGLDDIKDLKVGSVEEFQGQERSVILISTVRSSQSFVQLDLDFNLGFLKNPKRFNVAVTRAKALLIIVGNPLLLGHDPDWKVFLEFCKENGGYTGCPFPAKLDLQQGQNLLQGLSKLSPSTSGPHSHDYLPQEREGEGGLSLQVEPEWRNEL
Sequence of UniProt O15460 (O15460 whole entry, looked up): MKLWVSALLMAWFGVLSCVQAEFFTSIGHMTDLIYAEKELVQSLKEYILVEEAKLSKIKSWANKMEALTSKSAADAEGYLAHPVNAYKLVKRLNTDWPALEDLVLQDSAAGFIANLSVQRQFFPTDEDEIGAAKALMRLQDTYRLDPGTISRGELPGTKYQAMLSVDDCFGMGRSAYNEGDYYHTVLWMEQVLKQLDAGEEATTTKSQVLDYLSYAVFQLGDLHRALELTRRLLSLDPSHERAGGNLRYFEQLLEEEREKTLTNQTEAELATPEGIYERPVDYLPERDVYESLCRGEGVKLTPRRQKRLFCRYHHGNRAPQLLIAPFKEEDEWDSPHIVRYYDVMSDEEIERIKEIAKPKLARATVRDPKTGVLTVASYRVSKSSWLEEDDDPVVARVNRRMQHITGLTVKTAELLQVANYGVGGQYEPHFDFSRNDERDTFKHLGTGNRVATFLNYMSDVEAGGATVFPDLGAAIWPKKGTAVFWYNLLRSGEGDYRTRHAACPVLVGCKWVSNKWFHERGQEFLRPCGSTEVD
Sequence of UniProt Q8N6M0 (Q8N6M0 whole entry, looked up): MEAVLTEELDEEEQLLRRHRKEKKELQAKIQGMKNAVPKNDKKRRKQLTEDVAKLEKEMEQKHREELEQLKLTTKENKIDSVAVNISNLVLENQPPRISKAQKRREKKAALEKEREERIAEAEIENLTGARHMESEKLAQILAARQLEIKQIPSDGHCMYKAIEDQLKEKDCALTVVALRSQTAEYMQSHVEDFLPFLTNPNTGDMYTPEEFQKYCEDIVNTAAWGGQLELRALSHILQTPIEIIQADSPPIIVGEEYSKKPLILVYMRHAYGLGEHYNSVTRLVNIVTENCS
Sequence of UniProt P55209 (P55209 whole entry, looked up): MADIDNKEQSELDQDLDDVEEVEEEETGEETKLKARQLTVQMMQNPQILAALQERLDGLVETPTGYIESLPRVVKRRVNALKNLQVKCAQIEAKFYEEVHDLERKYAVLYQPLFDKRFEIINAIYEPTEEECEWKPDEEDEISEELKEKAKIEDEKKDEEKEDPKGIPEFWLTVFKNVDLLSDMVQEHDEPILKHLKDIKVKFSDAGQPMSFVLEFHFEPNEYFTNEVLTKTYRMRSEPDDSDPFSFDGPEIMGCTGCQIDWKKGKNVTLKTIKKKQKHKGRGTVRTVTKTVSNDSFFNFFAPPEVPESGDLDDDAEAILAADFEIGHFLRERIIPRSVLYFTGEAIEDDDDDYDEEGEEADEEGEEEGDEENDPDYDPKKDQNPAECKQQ
Sequence of UniProt O00217 (O00217 whole entry, looked up): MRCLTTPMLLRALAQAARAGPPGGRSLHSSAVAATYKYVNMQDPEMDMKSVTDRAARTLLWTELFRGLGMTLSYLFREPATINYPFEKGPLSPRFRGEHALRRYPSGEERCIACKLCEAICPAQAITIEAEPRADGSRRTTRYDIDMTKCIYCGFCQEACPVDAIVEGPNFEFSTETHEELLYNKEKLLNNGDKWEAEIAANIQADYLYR
Sequence of UniProt P15531 (P15531 whole entry, looked up): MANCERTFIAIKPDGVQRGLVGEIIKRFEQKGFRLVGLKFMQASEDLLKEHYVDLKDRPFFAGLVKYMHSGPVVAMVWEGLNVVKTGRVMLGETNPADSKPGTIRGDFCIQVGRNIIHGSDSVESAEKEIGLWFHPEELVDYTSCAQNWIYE

Row | Target | log2 fold change [1] | log2 fold change (volasertib) | log2 fold change [2] | log2 fold change (epoxomicin) | log2 fold change [3] | log2 fold change [4] | log2 fold change [5] | log2 fold change (rosiglitazone) | log2 fold change [6] | log2 fold change [7] | log2 fold change (saracatinib) | log2 fold change (sotrastaurin) | log2 fold change (alvocidib) | log2 fold change (Tubastatin A) | log2 fold change [8] | log2 fold change (defactinib) | log2 fold change (rucaparib) | log2 fold change [9] | log2 fold change (encorafenib) | log2 fold change [10]
1 | MSTO1 (UniProt Q9BUK6) | 0.014 | -0.012 | 0.046 | 0.044 | 0.038 | -0.119 | 0.071 | 0.119 | -0.057 | -0.185 | 0.047 | 0.025 | -0.001 | 0.023 | -0.031 | -0.045 | -0.029 | 0.235 (active) | 0.04 | 0.034
2 | NSUN2 (UniProt Q08J23) | -0.182 | -0.286 | 0.051 | -0.044 | 0.017 | -0.044 | 0.009 | 0.029 | 0.025 | -0.131 | 0.008 | -0.243 | -0.328 (active) | -0.008 | -0.081 | -0.281 (active) | -0.021 | -0.083 | 0.004 | 0.009
3 | NME1 isoform 2 (UniProt P15531) | 0.061 | 0.046 | 0.03 | -0.01 | -0.087 | -0.134 | -0.028 | 0.024 | -0.184 | -0.039 | -0.156 | 0.049 | -0.103 | -0.024 | -0.087 | -0.01 | 0.035 | 0.069 | -0.032 | 0.041
4 | NOP58 (UniProt Q9Y2X3) | 0.095 | -0.066 | 0.057 | -0.263 | 0.005 | 0.192 | 0.052 | -0.052 | 0.234 | 0.2 | -0.044 | -0.008 | 0.075 | 0.014 | -0.058 | -0.004 | 0.304 | -0.01 | 0.106 | -0.076
5 | NOSIP (UniProt Q9Y314) | -0.373 | -1.06 (active) | 0.151 | 0.104 | -0.129 | -0.017 | 0.196 | 0.052 | 0.109 | 0.097 | -0.045 | -0.28 | -0.098 | 0.199 | 0.05 | -0.199 | 0.003 | -0.106 | 0.181 | -0.182
6 | NISCH (UniProt Q9Y2I1) | -0.349 | -0.487 (active) | 0.025 | 0.05 | -0.252 | -0.121 | 0.02 | 0.103 | 0.086 | -0.518 (active) | -0.037 | -0.066 | -0.054 | -0.022 | -0.141 | -0.128 | -0.041 | -0.072 | 0.093 | -0.12
7 | NAP1L1 (UniProt P55209) | -0.112 | -0.237 (active) | 0.005 | 0.048 | 0.007 | -0.008 | 0.013 | 0.014 | 0.003 | -0.038 | 0.042 | -0.039 | -0.045 | -0.008 | 0.053 | -0.008 | 0.039 | -0.084 | 0.048 | 0.023
8 | P4HA2 (UniProt O15460) | 0.08 | -0.012 | -0.006 | -0.257 | -0.038 | 0.138 | -0.036 | -0.126 | 0.112 | 0.118 | 0.002 | -0.033 | 0.004 | 0.098 | 0.003 | 0.085 | 0.145 | 0.016 | -0.019 | 0.001
9 | NDUFS8 (UniProt O00217) | -0.103 | -0.097 | -0.005 | 0.039 | -0.003 | -0.043 | 0 | 0.039 | -0.069 | -0.41 (active) | -0.011 | -0.061 | -0.081 | -0.04 | -0.037 | -0.009 | -0.093 | 0.017 | 0.059 | -0.026
10 | NA, A0A0B4J2A0 | -0.163 | -0.036 | 0.008 | 0.11 | -0.04 | -0.055 | -0.004 | 0.049 | -0.078 | -0.101 | 0.007 | 0.044 | -0.058 | -0.058 | -0.077 | -0.051 | -0.005 | -0.022 | -0.003 | -0.037
11 | OGFOD1 (UniProt Q8N543) | 0.049 | 0.038 | -0.025 | 0.042 | 0.007 | -0.013 | -0.022 | 0.059 | -0.022 | -0.051 | 0.007 | 0.024 | -0.026 | -0.163 | 0.012 | -0.027 | -0.051 | -0.028 | -0.028 | 0.041
12 | MRPS9 (UniProt P82933) | 0.094 | 0.109 | 0.076 | -0.009 | -0.082 | 0.027 | -0.004 | 0.012 | 0.071 | 0.001 | -0.064 | -0.072 | 0.043 | 0.04 | 0.013 | 0.056 | 0.087 | 0.136 | 0.05 | -0.081
13 | OTUD6B (UniProt Q8N6M0) | -0.163 | -0.435 (active) | 0.036 | 0.094 | -0.032 | -0.055 | 0.066 | 0.09 | -0.019 | -0.137 | -0.009 | -0.035 | -0.147 | -0.007 | -0.008 | -0.138 | 0.019 | 0.001 | 0.122 | -0.055
14 | MTOR (UniProt P42345) | -0.131 | -0.305 (active) | 0.04 | -0.021 | -0.05 | -0.073 | 0.036 | 0.058 | 0.017 | -0.286 (active) | -0.076 | 0.088 | -0.101 | 0.002 | -0.005 | -0.09 | 0 | -0.009 | 0.041 | -0.02
15 | NSDHL (UniProt Q15738) | -0.005 | 0.084 | 0.105 | -0.004 | 0.08 | -0.018 | 0.012 | 0.002 | -0.193 | -0.001 | -0.07 | 0.043 | -0.051 | -0.004 | 0.072 | -0.037 | -0.094 | 0.041 | -0.019 | -0.021
16 | MOV10 (UniProt Q9HCE1) | 0.199 | 0.195 | -0.029 | -0.156 | 0.029 | 0.158 | -0.061 | -0.044 | 0.185 | 0.331 | 0.007 | 0.024 | 0.232 | 0.025 | 0.107 | 0.167 | 0.271 | 0 | 0.05 | 0.053
